AmpC inh no detg – AmpC beta-lactamase inhibition without detergent | P00811 | AmpC nitrocefin hydrolysis, absorbance 480 nm, 0.0001% Triton | Potency, µM (doses to about 57.1 µM), inactives show at the highest dose activity change, negative = inhibition, hits mostly inhibitors | actives 0.52% (n = 330,000) | AID 485341;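 note: plate controls were no compound for no effect and no enzyme for full effect; nearly all actives have a fitted effect of over 20% in size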
Target sequence (P00811 whole entry, looked up): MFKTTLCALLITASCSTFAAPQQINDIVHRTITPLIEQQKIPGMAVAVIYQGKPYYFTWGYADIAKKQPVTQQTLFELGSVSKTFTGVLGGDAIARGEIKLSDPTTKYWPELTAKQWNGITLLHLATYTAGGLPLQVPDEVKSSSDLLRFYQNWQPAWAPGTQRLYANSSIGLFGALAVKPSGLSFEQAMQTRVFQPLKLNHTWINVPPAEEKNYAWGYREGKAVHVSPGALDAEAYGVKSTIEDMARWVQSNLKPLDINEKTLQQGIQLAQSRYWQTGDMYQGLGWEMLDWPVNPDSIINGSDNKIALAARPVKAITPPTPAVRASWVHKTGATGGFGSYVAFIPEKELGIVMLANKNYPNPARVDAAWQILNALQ
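20 mM phosphate pH 7.0 + 0.01% (detergent screen) or 0.0001% Triton X-100; 5.3 nM AmpC reagent; cpd preinc 15 min RT; nitrocefin (800 uM stock) to start; A480 q20 s × 4 min; Activity was normalised to no-enzyme and no-compound control wells.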
Sm TGR inh – S. mansoni TGR enzyme inhibition | actives 3% (n = 360,000) | Potency, µM (doses to about 114 µM), inactives show at the highest dose activity change, negative = inhibition, usual class: inhibitors | AID 485364 | purified TGR, DTNB reduction, TNB absorbance 405 nm | Q962Y6; note: nearly all actives have a fitted effect of over 60% in size
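First, TGR (20 nM dispensed) and NADPH were mixed with compound. Second, a 15 min room-temperature incubation followed. Third, further NADPH and then DTNB were added to start the reaction. Finally, TNB absorbance was monitored kinetically.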
AmpC inh detg – inhibitors of E. coli AmpC beta-lactamase with detergent; P00811; AmpC hydrolysis of nitrocefin, absorbance 480 nm, 0.01% Triton; Potency, µM (doses to about 114 µM), for the others: at the top dose activity change, negative = inhibition, usual class: inhibitors; actives 0.041% (n = 370,000);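 note: 0% = no-compound wells and -100% = no-enzyme wells; nearly all actives have a fitted effect of over 25% in size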
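20 mM phosphate pH 7.0 + 0.01% (detergent screen) or 0.0001% Triton X-100; 5.3 nM AmpC reagent; cpd preinc 15 min RT; nitrocefin (800 uM stock) to start; A480 q20 s × 4 min; Activity was normalised to no-enzyme and no-compound control wells.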
* hit, by the source's call; ? = inconclusive; / = no result given; [ ] = another dose, or the depositor's remark. An excerpt weighted towards active compounds, which were near 3.3% of everything screened. Calls come from the whole dose curve; as a rule, active = well fitted curve in the direction sought with a large enough effect; inconclusive = small, poorly fitted or top-dose-only effect, or another doubt; inactive = no such curve, though single readings can be large; an effect the other way counts as inactive or inconclusive. Unless noted, % is set by controls: 0 for no effect and ±100 for the full control effect; potency is the fitted concentration of half-maximal effect.

SMILES	AmpC inh no detg	Sm TGR inh	AmpC inh detg
Cc1occc1-c1nnc(SCC(=O)c2ccc(Cl)cc2)n1CC1CCCO1 (stereo unspecified)	2.4%	20µM*	-1.5%
O=c1cc(N2CCN(c3ccccc3)CC2)[nH]c(=O)n1Cc1ccc(F)cc1	-16.5%	-1.5%	?
O=C1c2cccc3c(O)ccc(c23)C(=O)N1c1ccc(Cl)cc1	-16.2%	25.1µM*	1.5%
O=C(Nc1cccc(NC(=O)c2cccs2)c1)c1ccc2c(c1)OCCO2	7.08µM*	-6.9%	-3.8%
CSc1ccc(/C=C/C(=O)c2c(O)cc(C)oc2=O)cc1	28.2µM*	-28.2%	-11.1%
Cc1sc(NC(=O)CN(Cc2ccccc2)C(=O)C2CC2)c(C(N)=O)c1C	-9.4%	11.9%	9.4%
CCC(=O)N(CCC(Cc1ccccc1)c1ccco1)Cc1ccco1 (stereo unspecified)	39.6%	?	2.2%
Cc1cc2c(ncn2Cc2ccccc2)c(N)c1C	4.1%	-7.0%	?
CCOc1ccc(S(=O)(=O)N2CCN(Cc3ccco3)CC2)cc1	16.0%	?	?
NS(=O)(=O)c1ccc(NS(=O)(=O)c2ccc(NC(=S)Nc3ccccc3)cc2)cc1	-13.1%	?	?
COC(=O)c1ccc(NC(=O)c2cccc(OC)c2)cc1	-33.3%	0.8%	-0.4%
Cn1cccc1C(=O)NC(=O)COC(=O)c1cc(Cl)ccc1[N+](=O)[O-]	-25.3%	-10.9%	4.2%
CCCn1c(O)c(CN2CCCCC2)c(C)c(C#N)c1=O	-20.0%	-29.1%	-19.2%
CCOC(=O)Cc1csc(NC(=O)c2c(O)c3c(n(CC(C)C)c2=O)CCCC3)n1	98.5%	2.6%	7.2%
O=C(Nc1cccc(Cl)c1)c1ccc2c(c1)OCCO2	-29.2%	4.9%	?
COc1cc(/C=C/C(=O)O)cc(S(=O)(=O)NCCO)c1OC	-15.4%	-10.9%	0.7%
Cc1cc(-c2ccccc2)nc2cc(C(=O)NCc3ccco3)nn12	-8.4%	31.6µM*	0.8%
CC1=C(C(=O)Nc2cccc(C)c2C)C(c2cccs2)NC(=S)N1 (stereo unspecified)	-19.6%	8.9%	7.9%
COC(=O)C1=C(C)OC(N)=C(C#N)C1c1cc2cc(C)ccc2nc1Cl (stereo unspecified)	-37.0%	/	?
COc1ccc(N(C)S(=O)(=O)c2cccc(C(=O)N3CCN(c4ccccc4)CC3)c2)cc1	86.8%	-17.3%	-16.4%
C[C@H]1CCC[C@@H](O)CCC/C=C/c2cc(O)cc(O)c2C(=O)O1	-32.7%	2.2%	-18.8%
Clc1ccc2c(c1)C1OCCC1C(c1ccco1)N2 (stereo unspecified)	-15.5%	31.6µM*	?
COc1cc(Nc2ccc(S(N)(=O)=O)cc2)c([N+](=O)[O-])nc1[N+](=O)[O-]	-15.1%	20µM*	-12.5%
CCCOc1ccc(OC(=O)c2cn(-c3ccc(OC)cc3)c(=O)c3ccccc23)cc1	/	-4.0%	-4.4%
CC(C)CCN(C(=O)CNC(=O)c1cccs1)C(C(=O)NC1CCCCC1)c1cccnc1 (stereo unspecified)	-3.5%	11.4%	5.3%
SMILES	AmpC inh no detg	Sm TGR inh	AmpC inh detg
CCOc1ccc(NC(=O)CN(C)C(=O)c2ccccc2OCCOc2ccccc2)cc1OCC	132.3%	-0.2%	-3.9%
Cc1ccc(-c2nnc3ccccc3c2C(=O)Nc2ccc(C)c(F)c2)cc1	/	-4.0%	0.2%
O=C(CSc1nnc(-c2ccncc2)n1Cc1ccco1)Nc1ccccc1F	-6.1%	50.1µM*	5.4%
COc1cccc2cc(C(=O)C3=C(O)C(=O)N(Cc4ccco4)C3c3cccnc3)oc12 (stereo unspecified)	-23.0%	25.1µM*	?
O=C(CSc1ccccn1)Nc1nonc1[N+](=O)[O-]	-19.6%	7.08µM*	-17.2%
N#C/C(=C/c1ccco1)C(N)=S	-39.6%	-0.9%	-10.7%
COc1ccc(C(=O)C2CCCN(Cc3cccn3-c3ccc(Cl)cn3)C2)c(OC)c1 (stereo unspecified)	118.3%	-0.1%[57.1 µM]	-0.2%
O=C(CSc1ccc(-c2cccnc2)nn1)Nc1ccc(F)cc1F	0.6%	7.08µM*	-1.3%
COc1cc2[nH]c3c(Cl)ncnc3c2cc1OC	-10.2%	3.2%	1.0%
CCn1c(CNC(=O)c2ccc(OC)cc2)nnc1SCC(=O)Nc1ccccc1	/	-1.9%	-11.1%
Cc1ccc(-c2cc(-c3ccccc3)c(C#N)c(N)n2)o1	-23.3%	3.55µM*	-1.2%
COCCNC(=O)c1cccc(OC2CCN(C(C)COc3ccccc3)CC2)c1 (stereo unspecified)	14.8%	6.6%	-8.5%
COc1cccc(N2CCN(C(=O)c3cc4c(=O)n(Cc5ccccc5)ccc4nc3C)CC2)c1	40.2%	-15.0%	-3.2%
C/C(=N\Nc1ccc([N+](=O)[O-])cc1)c1ccc(N)cc1	-27.8%	-35.6%	-11.0%
COC(=O)CN(C)C(=O)c1ccc(OC2CCN(S(=O)(=O)N(C)C)CC2)cc1	13.1%	-23.3%	-11.1%
O=C(CSc1ccc(-c2ccccn2)nn1)Nc1ccc(F)cc1F	9.5%	0.4%	-5.9%
COC(=O)C1=C(C)NC(C)=C(C(=O)OC)C1c1ccc(OC(=O)c2ccco2)cc1	39.8%	-1.6%	-0.2%
CC[n+]1c(C=C2C=C(C)OC(C)=C2)sc2ccccc21	-0.2%	1.9%	6.0%
COc1ccc(NC(=O)c2ccccc2[N+](=O)[O-])cc1	-8.1%	5.5%	?
CCOC(=O)c1c(C)oc2c1c(C(c1cccnc1)N1CCN(C)CC1)c(O)c1ccccc12 (stereo unspecified)	-9.5%	0.562µM*	?
CCOC(=O)c1c(NC(=O)CN2CCCCC2)sc(CN(C)C)c1-c1ccccc1	-16.8%	6.9%	0.5%
O=C(C1CCCO1)N1CCN(Cc2c(O)ccc3ccccc23)CC1 (stereo unspecified)	7.4%	0.501µM*	-5.4%
N#C/C(=C\c1ccc(O)c(O)c1)C(=O)Nc1cccc2ncccc12	?	?	-12.7%
O=C(CSc1nnc(C2CC2)n1-c1ccccc1)N1CCCC1	32.4%	/	/
COC(=O)CNC(=O)Cn1nc(C)c([N+](=O)[O-])c1C	-17.4%	15.0%	2.9%
SMILES	AmpC inh no detg	Sm TGR inh	AmpC inh detg
COc1cccc(C(=O)Nc2cccnc2)c1	3.8%	-9.9%	-4.7%
COc1ccc(C2(CNC(=O)C(=O)Nc3cccc(C(F)(F)F)c3)CCCC2)cc1OC	/	9.4%	-5.6%
COCC(=O)N(Cc1cc2ccc(C)cc2[nH]c1=O)c1ccccc1C	-2.6%	5.6%	?
O=C(O)c1ccc(C2Nc3ccccc3C(=O)N2Cc2ccccc2)cc1 (stereo unspecified)	2.1%	-14.8%	-9.1%
O=C(/C=C/c1ccco1)Nc1nc(-c2ccccn2)cs1	-44.1%	12.6µM*	0.0%
O=C(CCn1cccc1)N1CCc2ccccc21	-34.7%	25.1µM*	-3.7%
Cc1oc(-c2ccccc2Cl)nc1CS(=O)CC(=O)NCCCN1CC(C)CC(C)C1 (stereo unspecified)	30.4%	-12.7%	2.6%
CC(C)C(NC(=O)c1ccc(C(C)(C)C)cc1)C(=O)N1CCCC1 (stereo unspecified)	9.0%	-0.2%	-8.8%
O=C(CSc1nnc(SCc2ccccc2)s1)N/N=C/C=C\c1ccco1	-46.1%	31.6µM*	-5.5%
CCOc1ccc(NC(=O)CN(C)C(=O)c2cc(C)on2)cc1OCC	-6.0%	0.3%	?

Screening data as filed in PubChem.
